# Bioassay records as filed in PubChem BioAssay.
# Compounds with a hit are over-represented: about 1.2% of the library has one in this group of screens.
# RGS4-Gao reg: modulators of RGS4 binding to Galphao, primary screen, biochemical, multiplexed bead flow cytometry. Guanine nucleotide-binding protein G(o) subunit alpha (Homo sapiens), P09471. actives lie on both sides. binding response (% of control), % at 10 µM. 220,000 tested, 0.33% active. AID 1415, 2008; in the data active = binding response below about 49% or above about 150%; inactive = in between;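 note: fluorescent Galphao activated with aluminum fluoride binding bead-coupled RGS4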
# Target sequence (P09471 whole entry, looked up): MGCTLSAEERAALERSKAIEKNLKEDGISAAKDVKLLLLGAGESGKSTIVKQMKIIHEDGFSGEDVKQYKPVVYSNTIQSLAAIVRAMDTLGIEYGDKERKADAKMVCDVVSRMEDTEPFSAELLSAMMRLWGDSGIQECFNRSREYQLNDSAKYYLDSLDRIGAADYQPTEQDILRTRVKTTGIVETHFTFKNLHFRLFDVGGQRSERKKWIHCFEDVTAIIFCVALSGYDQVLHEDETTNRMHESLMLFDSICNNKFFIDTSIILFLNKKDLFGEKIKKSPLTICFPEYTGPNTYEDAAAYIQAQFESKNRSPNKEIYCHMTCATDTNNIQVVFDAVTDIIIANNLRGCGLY
# RGS16-Gao HTS: modulators of RGS16 binding to Galphao, primary screen, biochemical, human proteins, multiplexed bead flow cytometry. Regulator of G-protein signaling 16 (Homo sapiens) + Guanine nucleotide-binding protein …. bead-based flow cytometry RGS16-Galphao binding, fluorescence; actives lie on both sides. binding response (% of control), % at 10 µM. 220,000 tested, 0.38% active. AID 1441, 2008;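 note: Galphao activated by GDP with aluminum fluoride before binding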
# RGS7-Gao reg: RGS7-Galphao binding modulators, primary screen, biochemical, multiplexed bead flow cytometry. Guanine nucleotide-binding protein G(o) subunit alpha (Homo sapiens), P09471. actives lie on both sides. binding response (% of control), % at 10 µM. 220,000 tested, 0.35% active. AID 1439, 2008; in the data active = binding response below about 49% or above about 150%; inconclusive = no clear call, values can overlap the other calls; inactive = in between;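 note: fluorescent Galphao held in activated GDP-AlF4 state binding bead-coupled RGS7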
# RGS8-Gao: RGS8-Galphao binding modulators, primary screen, biochemical, multiplexed bead flow cytometry. actives lie on both sides. response (percent of control binding), % at 10 µM. 220,000 tested, 0.34% active; in the data active = response below about 60% or above about 140%; inactive = in between;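 note: Galphao activated as the GDP aluminium fluoride complex binding bead-coupled RGS8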
# GSH bead fluor: compound fluorescence on glutathione beads, profiling panel, artefact control, biophysical, 488/530 nm, flow cytometry | fluorescence (KMESF) at 10 µM | GSH beads flow cytometry, compound fluorescence 488/530 nm; stronger effect = higher value | AID 1776, 2009 | 190,000 tested, 0.25% active; in the data active = fluorescence above about 89;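 note: glutathione beads carrying GST-tagged Bcl family fusion proteins plus one bare bead set; values are compound well signal with DMSO vehicle wells as background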
# Avidin fluor: green autofluorescence of compounds with avidin beads – biophysical, 488/530 nm, flow cytometry, artefact control, profiling panel | fluorescence (KMESF) at 10 µM | compound fluorescence 488/530 nm; stronger effect = higher value | AID 1775, 2009 | 220,000 tested, 0.38% active; in the data active = fluorescence above about 47
# RGS-Gao: modulators of RGS–Galpha-o binding, primary screen, biochemical, multiplexed beads, flow cytometry, RGS4/7/8/16/19. multiplexed bead flow cytometry. RGS4–Galpha-o binding response, % at 10 µM. 1,600 tested, 99% active. AID 1504, 2009. shares compounds with RGS16-Gao HTS;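 note: fluorescently labeled Galpha-o bound to GDP with aluminium fluoride binding biotinylated RGS beads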
# Target sequence (P09471 whole entry, looked up): as above
# Target sequence (P49798 whole entry, looked up): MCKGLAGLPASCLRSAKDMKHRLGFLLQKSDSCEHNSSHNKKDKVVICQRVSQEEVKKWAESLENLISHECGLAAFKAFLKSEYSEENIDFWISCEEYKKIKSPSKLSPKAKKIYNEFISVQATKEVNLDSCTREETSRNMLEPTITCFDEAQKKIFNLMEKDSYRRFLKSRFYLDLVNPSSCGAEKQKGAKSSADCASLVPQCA
# Biotin-avidin: disruption of biotin probe capture by avidin, counter-screen for RGS protein interaction modulators, biochemical, flow cytometry, bead-based. shares compounds with RGS16-Gao HTS. streptavidin beads, fluorescein-biotin binding. inhibition, % at 10 µM. 1,700 tested, under 10 active. AID 1783, 2009;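 active = inhibition above 50%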;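 note: median green fluorescence of gated singlet beads compared with DMSO control wells; 0% = DMSO wells and 100% = complete loss of bead fluorescence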
# RGS8-Gao single: RGS8-Galphao binding modulators, confirmation, biochemical, multiplexed bead flow cytometry, single concentration; binding response (% of control), % at 10 µM; bead-based flow cytometry RGS8-Galphao binding, fluorescence; actives lie on both sides; AID 1836, 2009; 1,700 tested, 3% active; shares compounds with RGS16-Gao HTS; in the data active = binding response below about 72% or above about 130%; inactive = in between;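 note: Galphao activated as GDP AlF4 complex before binding bead RGS8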
# RGS7-Gao single: RGS7-Galphao binding modulators, confirmation, biochemical, multiplexed bead flow cytometry, single concentration | response (percent of control binding), % at 10 µM | shares compounds with RGS16-Gao HTS | bead-based flow cytometry RGS7-Galphao binding; actives lie on both sides | AID 1837, 2009 | 1,700 tested, 7.8% active; in the data active = response below about 75% or above about 130%; inactive = in between;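 note: fluorescent Galphao activated with GDP and aluminum fluoride binding bead-coupled RGS7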
# RGS16-Gao conf: modulators of RGS16-Galphao protein binding, confirmation, biochemical, single concentration, multiplexed bead flow cytometry. shares compounds with RGS16-Gao HTS. 1,700 tested, 4% active. bead-based flow cytometry; actives lie on both sides. AID 1838, 2009. response (% of control binding), % at 10 µM; in the data active = response below about 74% or above about 130%; inactive = in between;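 note: Galphao activated as the GDP aluminium fluoride complex binding bead-coupled RGS16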
# RGS4-Gao confirm: modulators of RGS4-Galphao protein binding, confirmation, biochemical, single concentration, multiplexed bead flow cytometry; shares compounds with RGS16-Gao HTS; actives lie on both sides; binding response (% of control), % at 10 µM; 1,700 tested, 4% active; AID 1840, 2009; in the data active = binding response below about 74% or above about 130%; inactive = in between
# RGS19-Gao conf: regulators of RGS19-Galphao binding, confirmation, biochemical, single point, multiplexed bead flow cytometry; response (percent of control binding), % at 10 µM; 1,700 tested, 5% active; AID 1841, 2009; bead-based flow cytometry RGS19-Galphao binding; actives lie on both sides; shares compounds with RGS16-Gao HTS; in the data active = response below about 50% or above about 160%; inactive = in between;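 note: 100% = no compound control and 0% = blank background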
# * = called active by the depositor; i = inactive; u = inconclusive; x = not tested or not shown; [ ] = dose if it differs, or a comment. Unless noted, the rule behind the calls is not given here.
SMILES,RGS4-Gao reg,RGS16-Gao HTS,RGS7-Gao reg,RGS8-Gao,GSH bead fluor,Avidin fluor,Biotin-avidin,RGS8-Gao single,RGS7-Gao single,RGS16-Gao conf,RGS4-Gao confirm,RGS19-Gao conf,others
C=CCNCCCOc1ccc(C)cc1Br,90,24*,95,90,11,7,-1,105,102,109,102,142,RGS-Gao=90*
CC(c1ccccc1F)n1cc(C(=O)NCCCc2nc3ccccc3[nH]2)nn1 (stereo not given),104,116,101,106,18,10,x,x,x,x,x,x,
COc1ccc2c(C)cc(SCc3c(C)noc3C)nc2c1,114,345,117,154*[activator],27,18,x,x,x,x,x,x,RGS-Gao=114*
CCC(c1nnnn1Cc1cccs1)N1CCN(C2CCCC2)CC1 (stereo not given),104,104,108,105,28,19,x,x,x,x,x,x,
Cc1ccc(-n2c3c(c(=O)[nH]c2=O)C(NS(=O)(=O)c2ccc(C)cc2)(C(F)(F)F)C(=O)N3)cc1 (stereo not given),100,103,101,102,15,17,x,x,x,x,x,x,
COc1ccccc1NC(=S)NC(C)=O,102,101,102,100,9,10,x,x,x,x,x,x,
O=C(N/N=C\c1ccc(Cl)s1)c1ccc(Cn2cccn2)o1,96,99,98,100,7,2,x,x,x,x,x,x,
CCC(=O)N/N=C(\C)CC(=O)Nc1ccccc1-c1ccccc1,101,100,98,101,22,13,x,x,x,x,x,x,
C#CCn1c(=NC(=O)c2cc(-c3cccs3)nc3ccccc23)sc2cc(S(N)(=O)=O)ccc21,80,84,34*,47*,5,0,-1,97,91,98,94,90,RGS-Gao=80*
CCN=c1scc(C)n1/N=C/c1ccc(O)c(O)c1O,80,55,65,59*,26,4,1,67*,64*,64*,78,47*,RGS-Gao=80*
CN(C)S(=O)(=O)N1C(=O)c2ccccc2C1=O,101,97,u,101,x,7,x,x,x,x,x,x,
FC(F)(F)c1cnc(COc2ccc(Cl)cc2Cl)c(Cl)c1,105,105,u,100,x,8,x,x,x,x,x,x,
Cc1cc(NC(=O)c2ccco2)ccc1-n1cnnn1,101,104,105,96,11,13,x,x,x,x,x,x,
COc1ccc(C(=O)Cc2ccc(OC)c(OC)c2)cc1,x,x,x,x,37,x,-1,101,99,104,101,107,
O=C(Nc1cccc(O)c1)c1noc2c1CCCCC2,x,x,x,x,32,x,1,107,106,110,103,103,
O=C(Nc1nc(-c2ccccc2)c(C(=O)c2ccccc2)s1)c1ccc(S(=O)(=O)N2CCCC2)cc1,297*[activator],349*[activator],381*[activator],135,64,172*,1,104,101,101,103,91,
COc1cc(CCC(=O)O)on1,-10*,-8.1*,u,20*,x,-1,-1,98,81,94,90,80,
O=C(/C(C=Nc1cccc(C(F)(F)F)c1)=C(/O)c1ccco1)C(F)(F)F,87,2.5*,81,64,6,6,2,105,112,111,109,108,RGS-Gao=87*
CCCn1nnc(NC(=O)c2cccc(OCC)c2)n1,101,101,110,101,32,32,x,x,x,x,x,x,
C/C(=N\NC(=O)c1cc(C(C)C)[nH]n1)c1ccco1,102,190*[activator],106,126,7,3,2,101,102,101,100,108,RGS-Gao=102*
CCOc1ccccc1OCCCC(=O)N1CCN(S(=O)(=O)c2cccc(F)c2)CC1,88,91,100,95,8,8,x,x,x,x,x,x,
CCOC(=O)N1CCN(CC(=O)Nc2c(C(=O)OC)[nH]c3ccccc23)CC1,124,103,175*[activator],98,18,106*,0,106,99,110,107,100,RGS-Gao=124*
Cc1ccc(CNC(=O)Cn2cccc2C(=O)c2ccccc2)cc1,102,x,119,x,42,x,-2,101,94,100,100,93,
CN(C)C(=O)CSc1nc2ccc(N3C(=O)c4ccccc4C3=O)cc2s1,107,109,u,102,x,5,x,x,x,x,x,x,
Cc1nn(-c2ccccc2)c2sc(C(=O)N3CCCCC3)cc12,x,x,x,x,47,x,-2,101,97,106,103,105,
CC1(C(=O)N/N=C/c2ccc([N+](=O)[O-])o2)CC1(Br)Br (stereo not given),88,13*,84,78,14,7,2,101,98,98,101,90,RGS-Gao=88*
NC(=O)C1CCN(C2=C(NS(=O)(=O)c3ccccc3)C(=O)c3ccccc3C2=O)CC1,26*,16*,u,19*,x,1,0,108,99,112,107,113,
CCCCCCC(=O)c1c(C)[nH]c(C(=O)OCC)c1C,120,x,121,x,32,11,2,99,99,102,100,79,
